Results: PubChem BioAssay (Tox21)
Where “and” joins values, the source holds several entries; their conditions need not be identical. Equal values may be shown once. Records with an inconclusive call do not appear. The source holds several records for some structures; these can differ, active in one and inactive in another. Calls of active or inactive are those of the source. Unless noted, calls follow the shape of the dose curve; as a rule, active = well fitted curve in the direction sought with a large enough effect in the repeat runs; inconclusive = weak or mixed curves; inactive = no such curve, though single readings can be large; an effect the other way counts as inactive or inconclusive.

Legend:
[1] = qHTS assay to identify small molecule antagonists of the constitutive androstane receptor (CAR) signaling pathway - cell viability counter screen (AID 1224837); also: series mostly up to about 92 µM; nearly all actives have a fitted effect of over 45% in size
How it was run: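 To flag cytotoxic false antagonists, HepG2 hCAR/CYP2B6-2.2kb cells were treated 23 hr with 15-concentration compound series and 50 nM CITCO at 37 C/5% CO2; CellTiter-Fluor fluorescence was the measured end point.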

[2] = target: Nuclear receptor subfamily 1 group I member 3 (Homo sapiens) (UniProt Q14994); assay: qHTS assay to identify small molecule antagonists of the constitutive androstane receptor (CAR) signaling pathway (AID 1224838);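 also: HepG2 cells stably expressing hCAR with CYP2B6 luciferase reporter stimulated by CITCO; nearly all actives have a fitted effect of over 40% in size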; also: potency is read from the fitted curve at half-maximal effect
How it was run: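 Human hepatoma HepG2 cells expressing hCAR and a CYP2B6 promoter (2.2 kb) luciferase construct; compound titration (15 points) with 50 nM CITCO final, 24 h at 37 C/5% CO2; luminescence via ONE-Glo after 30 min at room temperature.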

[3] = target: Nuclear receptor subfamily 1 group I member 3 (Homo sapiens) (UniProt Q14994); assay: qHTS assay to identify small molecule agonists of the constitutive androstane receptor (CAR) signaling pathway (AID 1224839); also: nearly all actives have a fitted effect of over 15% in size; also: potency is read from the fitted curve at half-maximal effect; as to activation: series mostly up to about 92 µM
How it was run: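 A 15-concentration quantitative screen uses HepG2 cells co-transfected stably with human CAR and CYP2B6-2.2kb reporter. Treatment lasts 24 h with 0.75 uM PK11195 final present; ONE-Glo luminescence is the signal.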

[4] = qHTS assay to identify small molecule antagonists of the estrogen related receptor signaling pathway with the pleiotropic PPARgamma coactivator (PGC) from Tox21 10K library - cell viability counter screen (AID 1224840; active = well fitted cell-killing curve with a large enough effect in the repeat runs, not every such curve was filed as active; also: nearly all actives have a fitted effect of over 40% in size; also: potency is read from the fitted curve at half-maximal effect)
How it was run: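 Seeded PGC/ERR cells (2,000/well, 6 h, 37 C/5% CO2) get compound by pin tool; 17.5 h incubation at 37 C; CellTiter-Fluor added, 30 min, fluorescence measured.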

[5] = target: Thyrotropin receptor (Homo sapiens) (UniProt P16473); assay: qHTS assay to identify small molecule agonists of the thyroid stimulating hormone receptor (TSHR) signaling pathway (AID 1224843; calls by dose curve; also: nearly all actives have a fitted effect of over 45% in size; also: potency is read from the fitted curve at half-maximal effect)
How it was run: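 Agonist activity read as cAMP rise via d2/cryptate HTRF competition, 1 h room-temperature detection, in HEK293 cells expressing TSHR. Fifteen-point titrations, each run in triplicate, with a 30 min room-temperature incubation beforehand.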

[6] = qHTS assay to identify small molecule agonists of the hypoxia (HIF-1) signaling pathway - cell viability counter screen (AID 1224844; calls by dose curve; also: nearly all actives have a fitted effect of over 50% in size)
How it was run: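 HRE-bla ME-180; 0.5% dFBS; cpd 17 h, 37C, 5% CO2; CellTiter-Glo lum., 30 min RT, post-FRET read, same wells.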

[7] = qHTS assay to identify small molecule agonists of H2AX (AID 1224845; active = well fitted activation curve with a large enough effect in the signal ratio in the repeat runs, not every such curve was filed as active; the % refers to the signal ratio)
How it was run: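 Phospho-H2AX Ser139 measured by HTRF (ex 320 nm; em 665 and 620 nm) after 24 hr antibody incubation. Compounds, 15 concentrations, 0.76% DMSO, were applied to CHO-K1 cells for 3hr at 37C before lysis.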

[8] = qHTS assay to identify small molecule antagonists of the estrogen related receptor signaling pathway with the pleiotropic PPARgamma coactivator (PGC) from Tox21 10K library (AID 1224841; call rule not given here; also: series mostly up to about 92 µM; actives are mostly falling curves and most rising ones were filed inactive; nearly all actives have a fitted effect of over 50% in size)
How it was run: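 Test chemicals dissolved in DMSO were applied to pre-incubated (6 h) PGC/ERR cells at 2,000 cells/well for an 18 h, 37 C treatment; reporter luminescence was then read using One-Glo.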

[9] = qHTS assay to identify small molecule agonists of the estrogen related receptor signaling pathway with the pleiotropic PPARgamma coactivator (PGC) from Tox21 10K library (AID 1224842); also: nearly all actives have a fitted effect of over 15% in size
How it was run: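 Luminescence from One-Glo (30 min, room temperature) measured after PGC/ERR cells had 18 h at 37 C with pinned compound (23 nL in DMSO). Cells had been seeded at 2,000 per well and pre-incubated 6 h.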

[10] = qHTS assay to identify small molecule agonists of the hypoxia (HIF-1) signaling pathway (AID 1224846; active = well fitted activation curve with a large enough effect in the signal ratio in the repeat runs, not every such curve was filed as active; the % refers to the signal ratio)
How it was run: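 Reporter induction in HRE-bla ME-180 cells is taken as agonism: cells sit 5 hrs after plating, receive compounds or DMSO only, incubate 17 hrs at 37C under 5% CO2, and are loaded with CCF4-AM for beta-lactamase FRET measurement.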
% is scaled to controls: 0 for no effect and ±100 for the full control effect.

Sequence of Nuclear receptor subfamily 1 group I member 3 (Homo sapiens) (Q14994 whole entry, looked up): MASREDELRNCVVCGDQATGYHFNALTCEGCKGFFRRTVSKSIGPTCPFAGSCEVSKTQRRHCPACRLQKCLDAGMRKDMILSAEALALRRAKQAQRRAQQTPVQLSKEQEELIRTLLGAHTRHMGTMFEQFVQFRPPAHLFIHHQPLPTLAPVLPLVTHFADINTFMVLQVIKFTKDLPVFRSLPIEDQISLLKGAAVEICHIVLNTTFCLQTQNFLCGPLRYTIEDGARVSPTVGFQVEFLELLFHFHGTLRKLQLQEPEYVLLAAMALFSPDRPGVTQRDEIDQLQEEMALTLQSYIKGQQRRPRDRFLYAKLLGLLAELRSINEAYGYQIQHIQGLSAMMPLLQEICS
Sequence of Thyrotropin receptor (Homo sapiens) (P16473 whole entry, looked up): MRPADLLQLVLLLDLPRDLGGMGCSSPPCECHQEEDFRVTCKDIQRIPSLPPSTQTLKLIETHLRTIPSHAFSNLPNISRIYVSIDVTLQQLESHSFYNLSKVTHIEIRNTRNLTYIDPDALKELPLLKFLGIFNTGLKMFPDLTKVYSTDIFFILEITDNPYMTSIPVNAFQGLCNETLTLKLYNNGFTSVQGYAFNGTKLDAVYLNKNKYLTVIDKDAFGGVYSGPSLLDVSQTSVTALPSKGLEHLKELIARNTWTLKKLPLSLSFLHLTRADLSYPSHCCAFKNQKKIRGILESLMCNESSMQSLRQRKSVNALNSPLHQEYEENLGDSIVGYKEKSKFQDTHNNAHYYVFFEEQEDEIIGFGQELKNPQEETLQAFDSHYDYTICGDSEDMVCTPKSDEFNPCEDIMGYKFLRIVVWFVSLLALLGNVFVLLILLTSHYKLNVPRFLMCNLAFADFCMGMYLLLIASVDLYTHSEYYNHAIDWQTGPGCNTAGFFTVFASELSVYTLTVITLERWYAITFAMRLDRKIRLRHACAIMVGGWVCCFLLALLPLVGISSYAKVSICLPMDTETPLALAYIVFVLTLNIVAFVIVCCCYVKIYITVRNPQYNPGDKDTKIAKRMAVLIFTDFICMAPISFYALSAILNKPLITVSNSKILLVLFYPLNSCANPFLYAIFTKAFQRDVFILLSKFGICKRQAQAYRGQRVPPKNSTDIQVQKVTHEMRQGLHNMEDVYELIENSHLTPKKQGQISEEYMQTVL

C#CCN(C)Cc1ccccc1
inactive: Potency [1] | Potency [2] | Potency [3] | Potency [4] | Potency [5] | Potency [6] | Potency [7]

CSCCC=O
inactive: Potency [1] | Potency [2] | Potency [3] | Potency [4] | Potency [8] | outcome [9] | Potency [6] | Potency [7] | outcome [10]

C[Si](O[Si](C)(C)C)O[Si](C)(C)C
inactive: Potency [1] | Potency [2] | Potency [3] | Potency [4] | Potency [5] | Potency [6] | Potency [7] | outcome [10]

O=C(O)CCCC[C@@H]1SC[C@@H]2NC(=O)N[C@@H]21
inactive: Potency [1] | Potency [2] | Potency [3] | Potency [4] | Potency [8] | outcome [9] | Potency [5] | Potency [6] | Potency [7]

CN(C)CCCN
inactive: Potency [1] | Potency [2] | Potency [3] | Potency [4] | Potency [8] | outcome [9] | Potency [5] | Potency [6] | Potency [7] | outcome [10]

CC(=O)c1ccccc1
inactive: Potency [1] | Potency [2] | Potency [3] | Potency [4] | Potency [5] | Potency [6] | Potency [7] | outcome [10]

O=C=NCCCCCCN=C=O
inactive: Potency [1] | Potency [3] | Potency [4] | Potency [5] | Potency [6] | Potency [7] | outcome [10]
23.8 µM (active) and inactive: Potency [2]

O=C(CC(C(=O)OC1CCCCC1)S(=O)(=O)O)OC1CCCCC1 (stereo not given)
inactive: Potency [1] | Potency [2] | Potency [3] | Potency [4] | Potency [8] | outcome [9] | Potency [5] | Potency [6] | Potency [7] | outcome [10]

Cc1cccc(O)c1
inactive: Potency [1] | Potency [2] | Potency [3] | Potency [4] | Potency [8] | outcome [9] | Potency [6] | Potency [7] | outcome [10]

COCCCOc1ccnc(CS(=O)c2nc3ccccc3[nH]2)c1C (stereo not given)
inactive: Potency [1] | Potency [2] | Potency [4] | Potency [8] | outcome [9] | Potency [5] | Potency [6] | Potency [7] | outcome [10]
active: Potency [3] 6.83 µM

CC(=O)Nc1ccccc1
inactive: Potency [1] | Potency [2] | Potency [3] | Potency [4] | Potency [5] | Potency [6] | Potency [7] | outcome [10]

OCC(CO)(CBr)CBr
inactive: Potency [1] | Potency [2] | Potency [3] | Potency [4] | Potency [8] | outcome [9] | Potency [5] | Potency [6] | Potency [7] | outcome [10]

CC(C)(N)CO
inactive: Potency [1] | Potency [2] | Potency [3] | Potency [4] | Potency [8] | outcome [9] | Potency [5] | Potency [6] | Potency [7] | outcome [10]

CC1=C(C)S(=O)(=O)CCS1(=O)=O
inactive: Potency [1] | Potency [2] | Potency [4] | Potency [8] | outcome [9] | Potency [6] | Potency [7] | outcome [10]
active: Potency [3] 3.01 µM

O=C(O)c1ccccc1C(c1ccc(O)cc1)c1ccc(O)cc1
inactive: Potency [1] | Potency [2] | Potency [3] | Potency [4] | Potency [8] | outcome [9] | Potency [5] | Potency [6] | Potency [7] | outcome [10]

CCCCCCCCC/C=C/CC1CC(=O)OC1=O (stereo not given)
inactive: Potency [1] | Potency [2] | Potency [3] | Potency [4] | Potency [5] | Potency [6] | Potency [7] | outcome [10]

NNc1nncc2ccccc12
inactive: Potency [1] | Potency [2] | activation [3] 12.7% [at 19 µM] | viability change, negative = cytotoxic [4] 3.22% [at 19 µM] | activation [5] -1.13% [at 19 µM] | Potency [6] | activation (H2AX phosphorylation) [7] 1% [at 31.6 µM]
active: Potency [3] 12.2 µM

CCCCC(CC)COC(=O)CCCCC(=O)OCC(CC)CCCC (stereo not given)
inactive: Potency [1] | Potency [2] | Potency [3] | Potency [4] | Potency [5] | Potency [6] | Potency [7] | outcome [10]

C=C(C)C(=O)OCCOCCOCCOC(=O)C(=C)C
inactive: Potency [1] | Potency [2] | Potency [3] | Potency [4] | Potency [5] | Potency [6] | Potency [7] | outcome [10]

CC1CCC2CC1C2(C)C (stereo not given)
inactive: Potency [1] | Potency [2] | Potency [3] | Potency [4] | Potency [5] | Potency [6] | Potency [7] | outcome [10]

O=C(O)CCCCCCCCCCC(=O)O
inactive and 1 nM (active): Potency [2]
inactive: Potency [1] | Potency [3] | Potency [4] | Potency [5] | Potency [6] | Potency [7] | outcome [10]

C=CCNC(N)=S
inactive: Potency [1] | Potency [2] | Potency [3] | Potency [4] | Potency [5] | Potency [6] | Potency [7] | outcome [10]

O=C(O)c1ccc(C(=O)O)cc1
inactive: Potency [1] | Potency [2] | Potency [3] | Potency [4] | Potency [5] | Potency [6] | Potency [7] | outcome [10]

CC(=O)CC(=O)Nc1ccccc1C
inactive: Potency [1] | Potency [2] | Potency [3] | Potency [4] | Potency [8] | outcome [9] | Potency [6] | Potency [7] | outcome [10]
9.8 µM (active) and inactive: Potency [5]

CCCCCC1=CCCC1=O
inactive: Potency [1] | Potency [2] | Potency [3] | Potency [4] | Potency [5] | Potency [6] | Potency [7] | outcome [10]

COc1ccc(Cl)cc1C(=O)NCCc1ccc(S(=O)(=O)NC(=O)NC2CCCCC2)cc1
inactive: Potency [1] | Potency [2] | Potency [3] | Potency [4] | Potency [5] | Potency [6] | Potency [7]

O=C1CCC(N2C(=O)c3ccccc3C2=O)C(=O)N1 (stereo not given)
inactive: Potency [1] | Potency [2] | Potency [3] | Potency [4] | Potency [5] | Potency [6] | Potency [7]

CN(C)CCOCCN(C)C
inactive: Potency [1] | Potency [2] | Potency [3] | Potency [4] | Potency [8] | outcome [9] | Potency [5] | Potency [6] | Potency [7] | outcome [10]

C=C(C)C(=O)Nc1ccc(Cl)c(Cl)c1
inactive: Potency [1] | Potency [2] | Potency [4] | Potency [5] | Potency [6] | Potency [7] | outcome [10]
active: Potency [3] 55 µM and 48.4 µM

CC[C@H](C)C(=O)O[C@H]1C[C@@H](C)C=C2C=C[C@H](C)[C@H](CC[C@@H]3C[C@@H](O)CC(=O)O3)[C@H]21
inactive: Potency [1] | Potency [2] | Potency [3] | Potency [8] | outcome [9] | Potency [5] | Potency [6] | Potency [7] | outcome [10]
69.6 µM (active) and inactive: Potency [4]

CCC(O)OCCCOC (stereo not given)
inactive: Potency [1] | Potency [2] | Potency [3] | Potency [4] | Potency [8] | outcome [9] | Potency [5] | Potency [6] | Potency [7] | outcome [10]

O=c1[nH]c(=O)n([C@H]2CCCO2)cc1F
inactive: Potency [1] | Potency [2] | Potency [3] | Potency [4] | Potency [5] | Potency [6] | Potency [7] | outcome [10]

CN(C)CCC(c1ccccc1)c1ccccn1 (stereo not given)
inactive: Potency [1] | Potency [2] | Potency [3] | Potency [4] | Potency [5] | Potency [6] | Potency [7]

CC(=O)OCC(=O)[C@@]12N=C(C)O[C@@H]1C[C@H]1[C@@H]3CCC4=CC(=O)C=C[C@]4(C)[C@H]3[C@@H](O)C[C@@]12C
inactive: Potency [1] | Potency [2] | Potency [3] | Potency [4] | Potency [5] | Potency [6] | Potency [7] | outcome [10]

Fc1ccc(Br)cc1
30.9 µM (active) and inactive: Potency [5]
inactive: Potency [1] | Potency [2] | Potency [3] | Potency [4] | Potency [8] | outcome [9] | Potency [6] | Potency [7] | outcome [10]

CCCCCCCCCCCCS
inactive: Potency [1] | Potency [2] | Potency [3] | Potency [4] | Potency [5] | Potency [6] | Potency [7] | outcome [10]
